An excerpt weighted towards active compounds, which were near 3.4% of everything screened.
AmpC inh detg = blocks E. coli AmpC beta-lactamase in detergent assay. P00811. AmpC hydrolysis of nitrocefin, absorbance 480 nm, 0.01% Triton. Potency, µM (series often up to 114 µM), hits mostly inhibitors. actives 0.041% (n = 370,000); further: nearly all actives have a fitted effect of over 25% in size
Target sequence (P00811 whole entry, looked up): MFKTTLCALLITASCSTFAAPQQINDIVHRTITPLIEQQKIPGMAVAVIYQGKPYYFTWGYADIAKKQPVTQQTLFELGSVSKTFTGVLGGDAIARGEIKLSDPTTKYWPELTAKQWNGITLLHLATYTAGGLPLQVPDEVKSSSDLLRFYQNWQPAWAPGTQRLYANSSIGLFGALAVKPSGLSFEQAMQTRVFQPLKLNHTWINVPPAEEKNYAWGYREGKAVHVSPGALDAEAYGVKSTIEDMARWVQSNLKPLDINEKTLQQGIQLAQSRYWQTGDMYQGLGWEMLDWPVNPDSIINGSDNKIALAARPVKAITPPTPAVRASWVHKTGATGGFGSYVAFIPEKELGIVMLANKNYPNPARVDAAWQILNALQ
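AmpC (5.3 nM in the dispensed reagent) in 20 mM phosphate pH 7.0 with 0.01% (detergent screen) or 0.0001% Triton X-100 was preincubated with compounds for 15 min at room temperature. Nitrocefin was then added from an 800 uM solution, and hydrolysis was followed at 480 nm.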
Giardia FBPA inh = blocks Giardia fructose-bisphosphate aldolase activity; purified Giardia FBPA; Potency, µM (titrated, usually from 59.6 µM), most hits filed as inhibitors; actives 0.71% (n = 290,000); A8B2U2; further: nearly all actives have a fitted effect of over 55% in size
Target sequence (A8B2U2 whole entry, looked up): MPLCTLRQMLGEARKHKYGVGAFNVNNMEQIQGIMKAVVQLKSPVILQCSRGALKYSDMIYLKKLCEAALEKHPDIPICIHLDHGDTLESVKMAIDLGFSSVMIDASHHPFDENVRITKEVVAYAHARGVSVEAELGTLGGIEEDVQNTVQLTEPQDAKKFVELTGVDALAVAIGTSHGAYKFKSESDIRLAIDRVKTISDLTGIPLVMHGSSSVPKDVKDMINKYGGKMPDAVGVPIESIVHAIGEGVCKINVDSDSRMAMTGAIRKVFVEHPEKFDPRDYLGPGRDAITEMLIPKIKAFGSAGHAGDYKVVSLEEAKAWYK
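40 nM FBPA preincubated 10 min at RT with compound (up to 57.5 uM final), then substrate plus GAPDH/TPI/NAD/arsenate coupling and diaphorase/resazurin added. Fluorescence read after 20 min at RT, 525/598 nm.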
RE007 growth inh = less growth of the S. pombe RE007 Vpr strain | S. pombe RE007 Vpr strain, BacTiter-Glo ATP luminescence, 24 h | Potency, µM (series often up to 92.2 µM), hits mostly inhibitors | actives 0.21% (n = 360,000); active means well fitted falling curve with a large enough effect; inconclusive means small, poorly fitted or top-dose-only effect; inactive means no such curve, though single readings can be large or run the other way; further: nearly all actives have a fitted effect of over 50% in size
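Fission yeast strain RE007, carrying one chromosomally integrated HIV-1 vpr copy, was seeded at OD 0.01 in PMG+AL medium with 23 nL pinned compound. After 24 h at 30 °C and 99% humidity, viability was read by BacTiter-Glo luminescence.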
AmpC no deterg = AmpC beta-lactamase inhibition without detergent | P00811 | AmpC nitrocefin hydrolysis, absorbance 480 nm, 0.0001% Triton | Potency, µM (titrated, usually from 57.1 µM), hits mostly inhibitors | actives 0.52% (n = 330,000); further: nearly all actives have a fitted effect of over 20% in size
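AmpC (5.3 nM in the dispensed reagent) in 20 mM phosphate pH 7.0 with 0.01% (detergent screen) or 0.0001% Triton X-100 was preincubated with compounds for 15 min at room temperature. Nitrocefin was then added from an 800 uM solution, and hydrolysis was followed at 480 nm.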
Sm TGR inh = inhibitors of Schistosoma mansoni thioredoxin glutathione reductase; Potency, µM (series often up to 114 µM), most hits filed as inhibitors; purified TGR, DTNB reduction, TNB absorbance 405 nm; actives 3% (n = 360,000); further: nearly all actives have a fitted effect of over 60% in size
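TGR 20 nM + NADPH 100 uM (dispensed conc.), cpd preinc 15 min RT; start with NADPH (500 uM addition) then DTNB (15 mM addition). Kinetic TNB absorbance, 405 nm filter. Four-parameter Hill fit across titration.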
Hits are given with their value; – = inactive; ? = inconclusive; · = no result given; [ ] = remark or other dose. Unless noted, the call rests on the fitted dose curve; in most records, active means well fitted curve in the direction sought with a large enough effect; inconclusive means small, poorly fitted or top-dose-only effect, or another doubt; inactive means no such curve, though single readings can be large; an effect the other way counts as inactive or inconclusive.

SMILES	AmpC inh detg	Giardia FBPA inh	RE007 growth inh	AmpC no deterg	Sm TGR inh
O=C(Nc1ccccc1)C(Cl)C(=O)c1ccccc1 (stereo not given)	?	–	7.1µM	–	–
O=C1C(Cl)=C(NCc2ccco2)C(=O)c2ccccc21	·	·	20µM	·	·
O=C(CSC1=NS(=O)(=O)c2ccccc21)Nc1ccccc1	?	–	–	–	2.51µM
Cc1csc(/C(=N/OC(=O)c2ccco2)C(N)=O)n1	–	?	–	–	3.98µM
O=C(Nc1ccccc1C(F)(F)F)C(O)(c1ccccc1)C1CCCCC1 (stereo not given)	–	·	–	–	3.98µM
CN(C)/C=C1/C=C(c2ccccc2)OC1=O	?	–	–	–	31.6µM
Cc1ccc(Nc2n[nH]c(=S)s2)cc1C	·	·	–	·	·
O=C(Nc1cccc(S(=O)(=O)N2CCCCC2)c1)C1CC(=O)N(Cc2ccco2)C1 (stereo not given)	–	–	–	–	?
CCOC(=O)Cn1cc(C#N)c(=O)[nH]c1=O	–	–	–	–	–
Cc1cc(CN2CCN(c3cccc(C)c3C)CC2)cs1	–	·	·	·	–
Cc1c(C(=O)O)cccc1-c1ccc(/C=C2/NC(=O)N(c3ccccc3)C2=O)o1	–	–	–	–	–
COc1cc(CN2CCN(c3cccc(C)c3C)CC2)cc(OC)c1O	–	–	–	–	31.6µM
COc1ccc(CC(=O)N/N=C/c2ccc(-c3cccc(C(=O)O)c3)o2)cc1OC	–	–	–	–	–
Cc1cc(CNC(=O)c2cc(Br)ccc2Cl)nn1C	–	–	–	–	–
COCCNc1ccnc(-c2ccccc2C)n1	·	–	·	·	·
C#CCOc1ccccc1/C=N/NC(=O)c1ccccc1OCc1ccccc1	–	·	–	20µM	–
O=c1[nH]cc(C=NNc2ccccc2)c(=O)[nH]1	·	·	–	·	·
COc1ccccc1S(=O)Cc1ccc(C(=O)NCc2ccccc2Cl)o1 (stereo not given)	–	–	–	–	16µM
c1ccc(CCN=C2CCCc3c2[nH]c2ccccc32)cc1	–	–	–	–	56.2µM
O=C(c1ccc(CS(=O)c2ccccc2Cl)o1)N1CCN(c2ccccc2)CC1 (stereo not given)	–	·	–	–	–
COc1ccc(CNC(=S)Nc2ccc(Br)cc2)cc1	–	–	–	–	–
COC(=O)c1c(NC(=O)CC2Sc3ccc(C(F)(F)F)cc3NC2=O)sc(C)c1C (stereo not given)	?	–	–	–	–
CC(=O)OCC1=C(C(=O)O)N2C(=O)C(NC(=O)C(C)Cn3nc(C)c(Cl)c3C)C2SC1 (stereo not given)	–	–	–	–	28µM
Cc1cc(C)cc(NC(=O)c2cc(C)n(Cc3cccs3)c2C)c1	–	–	–	–	40µM
CN(C)CC(C(=O)c1ccccc1)c1ccccc1 (stereo not given)	?	–	39.8µM	–	35.5µM
SMILES	AmpC inh detg	Giardia FBPA inh	RE007 growth inh	AmpC no deterg	Sm TGR inh
Cc1ccc(-c2cc(C(=O)N3CCN(c4ncccn4)CC3)c3cc(Br)ccc3n2)o1	–	–	–	–	7.1µM
CCOCC(=O)Nc1nc2ccccc2s1	–	–	?	–	35.5µM
O=C(CSc1ccc2nnc(-c3ccc(F)cc3)n2n1)NCc1ccco1	–	–	–	–	45µM
CCOc1ccc(NC(=O)C2CCN(S(=O)(=O)c3c(C)noc3/C=C/c3ccco3)CC2)cc1	–	·	·	·	–
N#C/C(=C/c1ccc(N2CCOCC2)o1)C(=O)NC1CCCCC1	–	–	–	–	31.6µM
NC(=O)C1(N2CCCCC2)CCN(C(=S)NCCc2ccccc2)CC1	–	–	–	–	–
COC(=O)c1cccc(S(=O)(=O)N(Cc2ccco2)Cc2cc3cc(OC)ccc3[nH]c2=O)c1	–	–	–	–	28.2µM
CCN(CC)CCCN1C(=O)C(O)=C(C(=O)c2sc(C)nc2C)C1c1ccc(C)o1 (stereo not given)	–	–	·	–	–
Cc1cc(Cl)ccc1NNC(N)=S	–	?	15.8µM	–	?
COc1ccc(C(NC(=O)c2ccco2)c2ccc(OC)c(OC)c2)cc1 (stereo not given)	–	–	–	–	–
C=CS(=O)(=O)c1ccc(Oc2ccc(S(=O)(=O)C=C)cc2)cc1	–	–	–	–	2.5µM
O=C(CC1C(=O)NCCN1Cc1ccc(Cl)c(F)c1)NC1CCC1 (stereo not given)	–	·	–	–	39.8µM
CC[n+]1c(C)n(C)c2cc(S(=O)(=O)N(C)C)ccc21	–	–	–	–	50.1µM
O=C(COC(=O)/C=C/c1cccs1)Nc1nc(-c2ccccc2)cs1	–	–	–	–	22µM
COc1ccc(/C=C2/SC(=O)N(CCNC(=O)C3CC(=O)N(Cc4ccccc4)C3)C2=O)cc1 (stereo not given)	·	·	–	·	·
Cc1cccc(NCc2ccc(O)c3ncccc23)c1	–	–	–	–	0.1µM
CC(C)Cn1c(N)c(C(=O)COC(=O)c2cc(-c3ccccc3)nc3ccccc23)c(=O)n(C)c1=O	?	–	–	–	–
O=C1c2ccccc2C(=O)N1CCC1=CCCCC1	–	–	–	–	–
COc1nc(NC(C)(C)C)nc(Oc2ccc(=O)n(-c3ccccc3)n2)n1	?	–	–	–	–
COc1ccccc1C(=O)NCC(=O)N/N=C/c1cc(Br)ccc1OCc1ccccc1	–	–	–	25.1µM	–
CC(C)C[C@H](NC(=O)c1[nH]cnc1C(=O)N[C@@H](Cc1ccccc1)C(=O)OCc1ccccc1)C(=O)OC(C)(C)C	–	–	–	–	–
Cc1ccc(NC(=O)C2C(c3ccccc3)C2(Cl)Cl)c(C)c1 (stereo not given)	–	–	–	28µM	–
Cc1ccc(-n2nc(C)c3c(C)cc(=O)n(CC(=O)N4CCCc5ccccc54)c32)cc1	–	·	·	·	–
Cc1ccc(S(=O)(=O)c2nc(S(C)(=O)=O)sc2N(C)C)cc1	–	–	–	–	25.1µM
Cc1ccc(NCCC(=O)c2cccs2)cc1C	–	–	40µM	–	–
SMILES	AmpC inh detg	Giardia FBPA inh	RE007 growth inh	AmpC no deterg	Sm TGR inh
NC(=O)c1ccccc1NC(=O)CC12CC3CC(CC(C3)C1)C2	–	–	–	–	–
Cc1ccccc1NC(=O)CSc1nnc(-c2ccco2)c(-c2ccco2)n1	–	1.77µM	–	–	3.55µM
CN(C)c1ccnc(C(=O)O)c1	–	–	–	–	–
S=C(NCCCn1ccnc1)Nc1ccc(Cl)cc1Cl	–	–	–	–[2.29 µM]	31.6µM
COc1ccc(C2=CC3=C(Br)C(=O)C(C)(OC(=O)c4ccc(Cl)nc4)C(=O)C3=CO2)cc1 (stereo not given)	–	–	–	–	10µM
O=C(N/N=C/c1cccc(OC2CSC2)c1)c1ccccc1O	–	–	–	–	–
CN(CC1CCOCC1)C(=O)CC1C(=O)NCCN1Cc1ccc(Cl)c(F)c1 (stereo not given)	–	–	–	–	28.2µM
O=[N+]([O-])c1ccc(OCCOc2ccccc2/C=N/n2cnnc2)cc1	–	–	–	–	·

Screening data (PubChem BioAssay)
